Screening results as filed in PubChem BioAssay.
A selection: hits, their analogues and other compounds. The true share with any hit is near 19%.
KB-3-1 cytotox – qHTS assay for MDR1-selective chemotherapeutics: Primary screen using the parental adenocarcinoma cell KB-3-1. AID 1347075, 2019. KB-3-1 viability, CellTiter-Glo ATP luminescence, 72 h. 400,000 tested, 1.4% active. Potency, µM (series often up to 46.1 µM), hits mostly cytotoxic; also: nearly all actives have a fitted effect of over 60% in size
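Here the drug-naive KB-3-1 line serves as comparator for MDR sub-line selectivity; cells received compound titrations, 72 h at 37 °C, then CellTiter-Glo readout.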
HT1080 IDH1KD tx – qHTS for induction of synthetic lethality in tumor cells producing 2HG: qHTS for the HT-1080-IDH1KD cell line; Potency, µM (top dose mostly 46.1 µM), without a hit: top-dose activity, negative = toxicity, actives largely listed as cytotoxic; HT-1080 IDH1 knockdown viability, ATP luminescence, 48 h; 360,000 tested, 2% active;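 also: 0% = DMSO wells and -100% = cell-free medium wells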
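Viability of IDH1-knockdown HT-1080 fibrosarcoma cells was assessed by CellTiter-Glo after 48 h at 37 °C with titrated compound; concentration-effect curves were classified by fit quality and response size.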
TDP1 cell CPT – qHTS for Inhibitors of human tyrosyl-DNA phosphodiesterase 1 (TDP1): qHTS in cells in presence of CPT; chicken DT40 Tdp1-/-;hTDP1 cells + 20 nM CPT, ATP luminescence, 48 h; Potency, µM (titrated, usually from 46.2 µM), inactives show at the highest dose activity change, negative = growth inhibition, actives largely listed as inhibitors; 420,000 tested, 12% active; also: nearly all actives have a fitted effect of over 55% in size
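Chicken DT40 Tdp1-/- cells complemented with human TDP1, 400 cells/well, exposed to compounds plus 20 nM camptothecin for at least 48 h at 37 C; viability read as ATP content by CellTiter-Glo luminescence.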
KB-V1 MDR tox – qHTS assay for MDR1-selective chemotherapeutics: Primary screen using the drug-selected MDR subline cells KB-V1; KB-V1 MDR cells viability, CellTiter-Glo, 72 h; Potency, µM (highest dose often 46.1 µM), actives largely listed as cytotoxic; 400,000 tested, 3.4% active; AID 1347076, 2019; also: nearly all actives have a fitted effect of over 60% in size
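Cytotoxicity toward P-gp-expressing KB-V1 cells was determined as loss of CellTiter-Glo luminescence after 72 h at 37 degrees C. Compounds were tested in quantitative HTS format across a concentration range, with curves fitted to normalized data.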
HT1080-NT tox – qHTS for induction of synthetic lethality in tumor cells producing 2HG: qHTS for the HT-1080-NT fibrosarcoma cell line. HT-1080-NT fibrosarcoma viability, CellTiter-Glo ATP luminescence, 48 h. Potency, µM (doses to about 46.1 µM), for the others: at the highest dose activity, negative = less viability, usual class: cytotoxic. 360,000 tested, 1.6% active. AID 686970, 2013;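 also: NT is the 2HG producing partner of a matched IDH1 knockdown line; 0% = DMSO-treated cells and -100% = media-only wells without cells; nearly all actives have a fitted effect of over 55% in size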
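HT-1080-NT fibrosarcoma cells (2HG-overproducing), 750 cells/well in RPMI with 5% FBS, dosed after 2 h and incubated 48 h at 37C. CellTiter-Glo luminescence normalized to DMSO and no-cell wells; concentration-response curves fitted and classed.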
TDP1 cell noCPT – qHTS for Inhibitors of human tyrosyl-DNA phosphodiesterase 1 (TDP1): qHTS in cells in absence of CPT | DT40 Tdp1-/- hTDP1 cells, no CPT, ATP luminescence, 48 h | Potency, µM (doses to about 46.2 µM), for inactives: at the top dose activity change, negative = growth inhibition, hits mostly inhibitors | 420,000 tested, 15% active | AID 686978, 2013; also: nearly all actives have a fitted effect of over 55% in size
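Camptothecin absent (DMSO only). Human TDP1-complemented DT40 knockout cells, 400 cells/well, 37 °C for minimum 48 hr; ATP measured via CellTiter-Glo, 30 min dark incubation, luminescence.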
Active calls of the source: *; i = inactive; ? = inconclusive; nt = not tested or not shown; ! = not active in a repeat; [ ] = another dose, or the depositor's remark. Calls follow the shape of the dose curve; as a rule, active = well fitted curve in the direction sought with a large enough effect; inconclusive = small, poorly fitted or top-dose-only effect, or another doubt; inactive = no such curve, though single readings can be large; an effect the other way counts as inactive or inconclusive. Unless noted, % is scaled to controls: 0 for no effect and ±100 for the full control effect; potency is read from the fitted curve at half-maximal effect.

SMILES | KB-3-1 cytotox | HT1080 IDH1KD tx | TDP1 cell CPT | KB-V1 MDR tox | HT1080-NT tox | TDP1 cell noCPT
COc1ccc(/C=N/NC(=S)Nc2cc(S(=O)(=O)N3CCOCC3)ccc2N2CCOCC2)cc1O | ? | 16.4µM* | 9.2µM* | ? | 20.6µM* | ?
Cc1cc(C)nc(N2CCCC(C(=O)NCCc3ccc(F)cc3)C2)n1 (configuration not stated) | i | -11.2% | -7.0% | 18.4µM* | 7.3% | -2.6%
COc1cc(C(=S)N2CCN(c3ccccc3Cl)CC2)cc(O)c1O | i | ? | ? | i | -22.7% | 23.1µM*
Cc1[nH]c2ccccc2c1C(O)CN1CCC2(CC1)OCCO2 (configuration not stated) | i | 3.4% | ? | i | -2.8% | 16.4µM*
CCOc1ccc(S(=O)(=O)/N=C(/Nc2ccc(C)c(S(=O)(=O)N3CCOCC3)c2)c2ccccc2)cc1 | i | -0.4% | ? | 9.2µM* | -2.7% | ?
O=C(NNCc1ccccc1)c1ccccn1 | i | 4.0% | -12.9% | i | -2.1% | -6.4%
O=C(Cc1ccccc1F)Nc1cc(S(=O)(=O)N2CCOCC2)ccc1N1CCCC1 | i | 0.2% | -8.7% | i | 3.7% | -2.8%
CCOc1ccc(-n2cc(-c3ccccc3)c3c(N4CCN(c5ccccc5OC)CC4)ncnc32)cc1 | nt | nt | 11.6µM* | nt | nt | 16.4µM*
COc1ccc(-c2[nH]ncc2/C=C(/C#N)C(=O)NC2CCCCCC2)cc1 | ? | ? | ? | i | 18.4µM* | 18.4µM*
Nc1c2c(nc3sc4c(c13)CCCC4)CCCCCC2 | i | 0.5% | ? | i | -7.0% | 13µM*
COc1ccc(-n2cc(-c3ccccc3)[nH]c2=S)c(OC)c1 | 16.4µM* | ? | 7.31µM* | i | ? | 5.8µM*
Cn1c(=O)cc(OCC(=O)NC2CCCCC2)c2ccccc21 | i | -0.5% | -3.3% | i | 2.2% | 8.5%
Clc1ccc(Nc2nc(-c3cccnc3)cs2)cc1 | i | -4.8% | -14.0% | i | -7.0% | ?
Cc1cccc(-n2cc(-c3ccccc3)c3c(N4CCOCC4)ncnc32)c1 | i | 13µM* | ? | ? | 20.6µM* | ?
COc1ccccc1-c1nnc(SC2CCc3ccccc3NC2=O)s1 (configuration not stated) | i | -14.2% | ? | 5.8µM* | 3.2% | ?
COc1ccc(-c2nc3ccc(C4=NNC(=O)CC4C)cc3[nH]2)cc1 (configuration not stated) | nt | nt | ? | nt | nt | 13.3µM*
Cc1cccc(NC(=O)c2ccc(N(C)C3CCCCC3)c([N+](=O)[O-])c2)n1 | ? | ? | 20.6µM* | 2.59µM* | -23.3% | 16.4µM*
COc1ccc(N(CC(O)Cn2c(C)nc3ccccc32)S(=O)(=O)c2ccccc2)cc1 (configuration not stated) | i | 0.6% | -26.4% | ? | -4.1% | ?
Cc1cc(C)cc(C(=O)N(c2ccccn2)C(C)c2ccco2)c1 (configuration not stated) | i | 1.3% | ? | 13µM* | 6.1% | 14.6µM*
Cn1nnnc1Sc1ncnc2scc(-c3ccc(F)cc3)c12 | 8.2µM*! | 20.6µM* | 16.4µM* | ? | ? | 6.51µM*
CCOC(=O)C1(C)CCN1C(=O)c1ccc(Cl)cc1Cl (configuration not stated) | i | 0.0% | -1.3% | i | 7.7% | -6.2%
COc1ccc(/C=c2\s/c(=C/C(=O)c3ccc(C)cc3)[nH]c2=O)c(OC)c1 | i | -4.8% | -21.5% | i | -0.5% | ?
COc1ccc(C(C)=O)cc1CSc1nc(NCc2ccccc2)c2ccccc2n1 | nt | nt | ? | nt | nt | 23.1µM*
CCOc1ccc(C2C(C(=O)OC)=CN(C(C)c3ccccc3)C=C2C(=O)OC)cc1 (configuration not stated) | i | 0.0% | ? | ? | 2.1% | 20.6µM*
Cc1cccc(N2CCN(C(=O)C3CCN(S(=O)(=O)Cc4ccccc4)CC3)CC2)c1C | i | nt | 7.31µM* | i | nt | 9.2µM*
SMILES | KB-3-1 cytotox | HT1080 IDH1KD tx | TDP1 cell CPT | KB-V1 MDR tox | HT1080-NT tox | TDP1 cell noCPT
CCOC(=O)N1CCN(C(=O)c2c[nH]c3ccc(S(=O)(=O)N(C)c4cccc(C)c4)cc3c2=O)CC1 | i | -3.4% | -13.6% | i | -6.1% | 13.9%
CC(C)CC(=O)NC(c1ccccc1Cl)c1c(O)ccc2ccccc12 (configuration not stated) | ? | ? | ? | 20.6µM* | -25.6% | -112.2%
Cc1ccc(Cl)cc1N1CCN(C(=O)Cn2ncc3c([nH]c4ccccc43)c2=O)CC1 | i | nt | ? | ? | nt | ?
CC1CN(c2nc3c(c(=O)n(Cc4ccc(Cl)c(Cl)c4)c(=O)n3C)n2C)CC(C)O1 (configuration not stated) | ? | -16.5% | ? | 5.17µM* | -6.7% | ?
Cc1cnc(NC(=O)c2cc(-c3ccccc3)nn2-c2ccccc2)s1 | i | 7.7% | -2.5% | i | 8.7% | -21.4%
CC1CCN(CCNC(=O)c2ccc(Cn3c(SCc4ccccc4)nc4cccnc43)cc2)CC1 | i | nt | ? | i | nt | ?
Cc1csc(NC(=O)C2COc3ccccc3O2)n1 (configuration not stated) | i | 4.1% | ? | i | 9.3% | -20.1%
Cc1c(C=N)c(O)n(C)c(=O)c1C#N | i | 0.8% | -1.8% | i | 11.6% | 3.5%
COc1ccc(/C=N/NC(=O)c2cccc(NC(=O)c3ccccc3Cl)c2)cc1 | 16.4µM* | 2.31µM* | 3.66µM* | i | 5.8µM* | 4.61µM*
NC(=O)CC(NC(=O)c1ccccc1)c1ccc(NCCc2ccc(F)cc2)c([N+](=O)[O-])c1 (configuration not stated) | i | 9.9% | ? | ? | -0.3% | ?
CCOc1ccc(-n2c(=O)c3sccc3n(CC(=O)NCCc3ccc(OC)c(OC)c3)c2=O)cc1 | i | 8.3% | -23.5% | i | 0.0% | -4.4%
CCCSCCCNC(=O)c1ccc2c(c1)sc1nc(-c3ccc(OCC)cc3)cn12 | i | nt | ? | i | nt | ?
